# Only some compounds are listed: those with a hit (about 3.5% of all), similar ones and a draw of the others.
# TEAD-YAP block: TEAD-YAP interaction inhibition, primary screen, TEAD-YAP interaction inhibitor project, luminescence, HEK-TIYL cells. 1.4% of 640,000 active. TEAD-Gal4/YAP UAS-luciferase luminescence. inhibition, % at 9.12 µM; in the data active means inhibition above about 32%;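 further: 0% = median of test compound wells and 100% = reference inhibitor wells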
# GPR151 activ: activators of human GPR151, primary screen, cell-based, PathHunter beta-arrestin, luminescence | G-protein coupled receptor 151 (Homo sapiens), Q8TDV0 | PathHunter beta-arrestin GPR151 cells | activation, % at 11.2 µM | 1% of 650,000 active | AID 1508602, 2020; in the data active means activation above about 4.9%;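 further: 0% = median of compound wells and 100% = cells with positive control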
# MITF primary: MITF inhibitors, primary screen, biochemical, AlphaScreen, human; Microphthalmia-associated transcription factor (Homo sapiens), O75030; AlphaScreen MITF homodimerization, bead proximity signal; 0.91% of 650,000 active; inhibition, % at 2.6 µM; AID 1259374, 2018; in the data active means inhibition above about 50%;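 further: 0% = vehicle wells with protein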
# FBW7 act: FBW7 E3 ligase activators, primary screen, biochemical, AlphaScreen, human | AlphaScreen FBW7–phospho-cyclin E peptide binding, activator screen | 0.13% of 650,000 active | normalized activity (activation), % at 26.1 µM | F-box/WD repeat-containing protein 7 (Homo sapiens), Q969H0 | AID 1259310, 2017; in the data active means normalized activity above about 1.9%;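 further: purified mutant Fbw7 with reduced substrate affinity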
# GPR151 conf act: GPR151 activators, triplicate retest, confirmation, cell-based, PathHunter beta-arrestin, luminescence | 6,700 tested, under 10 active | GPR151 PathHunter beta-arrestin cells, 90 min; % of EA-reagent control over plate median | AID 1508609, 2020 | shares compounds with GPR151 activ | activation, % at 11.2 µM;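 active means mean percent activation across replicates above the confirmation screen cutoff of 4.91%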
# GPR119 ag: GPR119 activators in beta-arrestin cells, counter-screen for GPR151 activator project, cell-based, PathHunter beta-arrestin, luminescence, triplicate; shares compounds with GPR151 activ; 90 min; 0 = compound-well median, 100 = enzyme-acceptor control; activation, % at 11.2 µM; 0.3% of 6,700 active;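 active means mean percent activation in the counterscreen above 29.09%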;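 further: counterscreen on off-target GPR119 to flag nonselective hits from the GPR151 activator screen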
# Target sequence (Q8TDV5 whole entry, looked up): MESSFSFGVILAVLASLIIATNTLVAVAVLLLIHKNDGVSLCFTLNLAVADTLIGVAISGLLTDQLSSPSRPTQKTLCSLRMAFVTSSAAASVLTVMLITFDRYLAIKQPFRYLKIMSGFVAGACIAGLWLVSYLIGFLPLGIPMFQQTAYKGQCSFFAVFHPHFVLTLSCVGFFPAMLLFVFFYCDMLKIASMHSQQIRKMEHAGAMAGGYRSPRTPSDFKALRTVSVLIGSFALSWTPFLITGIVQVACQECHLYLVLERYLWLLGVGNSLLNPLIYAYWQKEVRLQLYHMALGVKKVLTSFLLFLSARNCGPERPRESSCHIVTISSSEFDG
# * hit, by the source's call; · = no result given.
SMILES,TEAD-YAP block,GPR151 activ,MITF primary,FBW7 act,GPR151 conf act,GPR119 ag
CCc1ccc(N2C(=O)CC(Sc3ncccc3C(=O)O)C2=O)cc1 (centres undefined),2.2,0.2,6.7,1.2,·,·
O=C(c1cccc(N2CCCC2=O)c1)N1CC[C@H]2[C@H](CCC(=O)N2CC2CCCCC2)C1,10.5,1.1,6.6,0.3,·,·
CC(C)N(C(=O)C(F)(F)F)C(C(=O)NC1CCCCC1)c1ccncc1 (centres undefined),-0.5,5.8*,-3.7,0.0,1.1,5.4
COCCNC(=O)CC(=O)N/N=C/c1ccccc1O,0.1,0.4,16.7,-1.6,·,·
CC(C)CN(C(=O)c1ccccc1Cl)c1nnc(-c2ccncc2)s1,-5.5,6.3*,12.2,-1.3,0.1,-2.1
CCOc1ccc(C2=N/C(=C\c3ccc(OC)c(OC)c3OC)C(=O)O2)cc1OCC,-5.5,1.2,2.9,0.0,·,·
Cc1[nH]c2ccccc2c1C(=O)CSc1nc(N)cc(=O)[nH]1,9.6,5.8*,5.8,0.0,0.0,7.1
C=CCn1cnc2c(nnn2-c2cc(C)cc(C)c2)c1=O,-15.8,9.4*,-7.9,0.0,1.2,9.0
O=C(NCc1ccccc1F)c1cc2cc(Br)ccc2oc1=O,-0.7,5.9*,-0.4,-0.1,-0.2,7.1
Cc1ccc(-c2csc3ncn4cnnc4c23)cc1,-0.1,1.1,4.1,-0.1,·,·
CCCCCCCCCCCCCCCCCCCCCCC(=O)OCC,·,-0.3,3.7,·,·,·
CC(C)(C)NC(=O)C1CCN(S(=O)(=O)c2cc(C(F)(F)F)ccc2Cl)CC1,12.2,3.1,4.1,-0.1,·,·
O=C(CCC(=O)N1CCC[C@@H]2CN(Cc3ccsc3)CC[C@H]21)c1ccccc1,-11.0,0.1,-1.4,0.1,·,·
COc1ccccc1CN1CCNC(=O)C1CC(=O)N1CCCN(C=O)CC1 (centres undefined),3.3,0.3,1.1,-0.1,·,·
COc1cccc(Cn2cccc(NC(=O)Nc3ccccc3-c3ccccc3)c2=O)c1,-5.2,0.6,3.1,-0.1,·,·
CC1(C)CC(NC(=S)Nc2ccccc2F)CC(C)(C)N1,-2.2,8.3*,10.1,-0.1,-0.9,-6.4
O=C(CSc1nnc(-c2cccnc2)o1)c1ccccc1,-21.1,5.9*,4.8,-0.2,0.1,3.6
O=C(CS(=O)(=O)c1ccccc1)Nc1nc(-c2ccc(F)cc2)cs1,-18.4,9.7*,1.6,-0.2,0.3,6.3
CCn1c(SCC(=O)NCc2cccs2)nnc1-c1cccs1,20.7,6.9*,4.9,0.1,-0.4,-0.5
COc1cccc(C(=O)Nc2nc3ccc(-c4cn[nH]c4)cc3s2)c1,25.3,-0.1,8.1,0.1,·,·
CCNS(=O)(=O)c1ccc(NC(=O)c2ccc([N+](=O)[O-])cc2)cc1,1.4,5.1*,24.1,0.1,0.2,1.8
COc1cc(/C=C/C(=O)NCC2(c3ccc(F)cc3)CC2)cc(OC)c1OC,-7.0,-1.0,15.2,0.6,·,·
CC1CC(C)CN(C(=O)CN2C(=O)NC(Cc3ccccc3)(Cc3ccccc3)C2=O)C1 (centres undefined),9.4,5.0*,2.2,-0.1,-0.1,13.4
CCOC(=O)CN1C(=O)C2(OCCCO2)c2cc(C)ccc21,6.3,5.7*,5.4,0.0,0.5,-0.8
Cc1ccc2occ(C(=O)c3ccccc3Cl)c(=O)c2c1,11.0,7.7*,10.4,-0.1,0.7,-5.7
SMILES,TEAD-YAP block,GPR151 activ,MITF primary,FBW7 act,GPR151 conf act,GPR119 ag
CC(=O)N1CCc2cc(Br)cc(S(=O)(=O)Nc3noc4ccccc34)c21,-7.2,19.0*,-17.4,0.3,-0.5,-15.4
CCSc1nc(-c2ccco2)nc2c1c(=O)n(C)c(=O)n2C,9.4,6.3*,16.1,0.0,0.6,5.7
CSc1ncc(Cl)c(C(=O)Nc2ccc(C)c(C)c2)n1,-3.4,9.9*,-3.4,0.0,-0.5,-7.6
Cc1cc(/C=C(\C#N)C(=O)O)c(C)n1CC(C)C,12.2,-0.4,8.0,-0.1,·,·
COc1cc2nc(Nc3ccncc3)nc(Nc3ccc(N4CCOCC4)cc3)c2cc1OC,-7.1,6.6*,17.9,-0.2,-0.3,-2.5
CC(C)(C)c1ccc(OCCCC(=O)Nc2nncs2)cc1,9.7,-0.1,8.7,-0.4,·,·
Cc1cccc(NC(=O)N2CCC(NC(=O)C3CCCCC3)CC2)c1,-4.1,5.9*,-9.0,-0.1,0.8,2.2
O=C(CSC(=S)N1CCCCC1)c1ccc([N+](=O)[O-])cc1,-31.6,6.1*,20.0,0.2,-0.1,-4.8
CC[C@@H]1NC(=O)[C@@H]2C[C@H](NC(=O)c3cc(Cl)cc(Cl)c3)CN2C1=O,0.4,-0.4,9.1,-0.1,·,·
CC(=O)Nc1ccc(C(=O)CSc2nncn2C)cc1,-1.4,9.6*,1.1,-0.2,0.5,6.3
Cc1cc(C)c(C(=O)Nc2c(C)n(C)n(-c3ccccc3)c2=O)c(C)c1,6.2,-0.7,-5.8,0.8,·,·
O=C(CC(=O)N/N=C/c1ccc([N+](=O)[O-])cc1)N/N=C/c1ccc([N+](=O)[O-])cc1,4.2,0.5,-3.1,-0.1,·,·
COC(=O)C1CCN(C(=O)CC(C)(C)C)CC1,-2.5,6.1*,16.7,0.3,1.5,3.3
Cc1ccc(COc2c(Br)cc(/C=C(\C#N)c3nn(CCO)c(N)c3C#N)cc2Br)cc1,-3.8,6.9*,6.7,-0.1,0.0,4.6
Cc1cc(C(=O)Nc2ccc(F)cc2F)ccc1[N+](=O)[O-],-39.8,5.2*,16.3,0.0,0.3,-5.2
CCCCN(CC)S(=O)(=O)c1ccc(C(=O)Nc2sc3c(c2C(=O)OCC)CCN(C(C)C)C3)cc1,-3.6,5.6*,-0.7,0.0,-1.6,-11.0
Cc1ccc(NC(=O)c2cn(C)c(=O)c3ccccc23)cc1F,2.8,0.2,5.8,-0.2,·,·
COc1ccc(Nc2nc3[nH]c(=O)cc(O)c3s2)cc1,-6.9,0.0,-16.9,-0.1,·,·
CCCN(CCC)CCCn1cnc2c([nH]c3ccc(F)cc32)c1=O,5.8,4.9,8.9,0.4,·,·

# Screening results deposited in PubChem BioAssay by The Scripps Research Institute Molecular Screening Center.
